Measurements published in PubChem BioAssay AID1347433 (National Center for Advancing Translational Sciences (NCATS), 2020).
Inconclusive results are not listed. Activity calls are given as the source filed them. The call rests on the fitted dose curve; in most records, active means well fitted curve in the direction sought with a large enough effect; inconclusive means small, poorly fitted or top-dose-only effect, or another doubt; inactive means no such curve, though single readings can be large or run the other way.

target: Single-stranded DNA cytosine deaminase (Homo sapiens) (UniProt Q9GZX7); assay: Confirmatory (Round 2) qHTS assay for inhibitors of Activation Induced Cytidine Deaminase (AID): AID signals; conditions: AID deamination FRET-based fluorescence assay with UDG, 4 h; series mostly up to 78.4 µM
From the text: Assay Provider (PI) Patricia Gearhart Ph.D. National Institute on Aging National Institute of Health (NIH), Bethesda, MD Assay Provider (PI) Rahul Kohli Ph.D. Perelman School of Medicine University of Pennsylvania, Philadelphia, PA Activation-Induced Deaminase (AID) is a cytosine deaminase which converts cytosine into uracil within stretches of ssDNA. The presence of uracil in DNA initiates a cascade of mutagenic DNA repair to introduce point mutations and DNA double strand breaks. Specific targeting of AID to the immunoglobulin heavy chain loci (Igh) promotes mutagenesis in the antibody variable region for somatic hypermutation (SHM) or switch regions leading to class switch recombination (CSR). However, AID also plays a role in accumulating unnecessary mutations across the genome. Mis-targeting of AID results in the initiation of tumor development and leads to greater drug resistance among cancer cells when continually expressed. To identify an AID inhibitor, a small molecule library will be screened in collaboration with NCATS core facility at NIH. To confirm biological function, inhibitors will be examined in an in vitro murine B-cell activation assay and subsequent secondary validation screens. Top molecules will be further screened to identify inhibitory efficacy against a wild type primary splenocytes assay. Using these approaches, we hope to identify a small molecule with great efficacy and low toxicity for use as a molecular probe to further characterize AID's intricacies, or even as a therapeutic. A FRET based analysis of cytosine deamination, was developed to identify potential inhibitors of AID catalytic activity. This screen has two signal output, Read 1 evaluates the AID inhibition response. The second readout (Read 2) evaluates UDG response and is uses as a counterscreen to exclude false positive inhibitors. Inhibition in AID and inactivity in the UDG signal is the desired outcome for this assay.
PROTOCOL TABLE SEQUENCE No. (e.g., 1, 2, 3, etc.); PARAMETER (e.g., Cells, Incubation, Reagent, etc.); VALUE; DESCRIPTION 1a; Reagent; 3 uL; [4/3x] 1 uM AID/2.67 U/mL UDG 1b; Reagent; 3 uL; 2 U/mL UDG 1c; Reagent; 3 uL; 1 uM AID 2a; Compound; 46 nL; Follow-up plates (0.64 uM - 10 mM) 2b; Control; 46 nL; ATA ([…] - 10 mM) 3; Time; 10 min; incubation at room temperature 4; Reagents; 1 uL; [4x] 250 nM DJC20 / 250 nM DJC23 [Substrate] 5; Time; 4 hr; incubation at room temperature 6; Reagent; 4 uL; [2x] 250 mM NaOH 7; Time; 15 sec; centrifuge at 1000 rpm 8; Time; 30 min; incubation at room temperature 9a; Detection; fluorescence (Read 1: AID); EnVision (PerkinElmer) plate reader, 540 excitation and 590 emission filters 9b; Detection; fluorescence (Read 2: UDG); EnVision (PerkinElmer) plate reader, 560 excitation and 665 emission filters NOTES (numbers refer to sequence above) 1a; Reagents were dispensed in a medium-binding black solid-bottom Greiner plates (789176F) using a BioRptr liquid dispenser. Dispense 3 uL of [4/3x] 1 uM AID (provided by Kohli lab) and [4/3x] 2 U/mL UDG (NEB M0280L) into columns 1, 2, 5 to 48. 1b; Dispense 3 uL of [4/3x] 2 U/mL UDG into column 3. 1c; Dispense 3 uL of [4/3x] 1 uM AID into column 4. 2a; Compound (7-points [uM]: 0.64; 3.2; 16; 80; 400; 2,000; 10,000; […]) double pin-transferred (Dip Factor = 2) using the Kalypsys (Wako USA) pintool equipped with a 1536 pinhead for a final concentration range of 7.32 nM - 114 uM. 2b; 10 mM Aurintricarboxylic Acid (Sigma A1895) (ATA, 8-point, n = 2, 1:2.5 dilution in column 2) double pin-transferred (Dip Factor = 2) using the Kalypsys (Wako USA) pintool equipped with a 1536 pinhead for a [final] range of 186 nM - 114 uM. 3; Room temperature incubation. 4; Dispense 1 uL of substrate mixture from the Kohli lab [4x] […] DJC20 and [4x] 250 nM DJC23 into columns 1 to 48 . 5; Room temperature incubation. 6; Dispense 4 uL of substrate mixture [2x] 250 mM NaOH into columns 1 to 48. 7; Centrifugation step to remove bubbles. […]

Single-stranded DNA cytosine deaminase (Homo sapiens), sequence (Q9GZX7 whole entry, looked up): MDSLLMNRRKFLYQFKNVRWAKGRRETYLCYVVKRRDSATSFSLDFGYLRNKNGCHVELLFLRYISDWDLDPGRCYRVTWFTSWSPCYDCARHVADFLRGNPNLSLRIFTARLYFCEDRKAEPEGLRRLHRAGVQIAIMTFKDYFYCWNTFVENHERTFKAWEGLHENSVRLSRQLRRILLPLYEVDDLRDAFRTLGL

Potency, inactive:
O=c1cc2nc(-c3ccccc3)nc(SCCCn3ccnc3)n2[nH]1
O=c1cc2nc(-c3ccccc3)nc(SCCN3CCC(F)(F)CC3)n2[nH]1
O=c1cc2nc(-c3ccccc3)nc(SCCCc3ccncc3)n2[nH]1
Cc1noc(C)c1CCSc1nc(-c2ccccc2)nc2cc(=O)[nH]n12
CN1CCN(CCCSc2nc(-c3ccccc3)nc3cc(=O)[nH]n23)CC1
Cn1ccnc1CCSc1nc(-c2ccccc2)nc2cc(=O)[nH]n12

Potency, active:
O=C(O)C1=CC(=C(c2ccc(O)c(C(=O)O)c2)c2ccc(O)c(C(=O)O)c2)C=CC1=O 2240 nM
